Test results from PubChem BioAssay AID1159580 (chemical genetic matrix, 2015).
Hit rate of the full screen: of about 5,500 compounds, about 2,000 (36%) were called active. Roughly 18% stayed inconclusive and do not appear here. Rule as the data show it: active = normalized growth mostly below about 0.91 (no sharp cut-off); inconclusive = no clear call, values can overlap the other calls; inactive = mostly above about 0.92. This is one part of the list.

Experiment: chemical genetic growth profiling, strain panel (AID 1159580);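 also: tested at 20 µM; growth read once vehicle control cultures reached saturation at 30 °C; 1 = growth at the plate median or of vehicle wells; lower values mean less growth of the strain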
Conditions: growth OD

Measured: normalized growth

NC(=O)NC(=O)Cc1ccccc1
inactive: S. cerevisiae deletion strains, locus YJR075W, strain HOC1, hits give low values 1.01 | S. cerevisiae deletion strains, locus YKL009W, strain mrt4, hits give low values 0.99 | S. cerevisiae deletion strains, locus YKL068W, hits give low values 0.998 | S. cerevisiae deletion strains, locus YKL085W, strain MDH1 (second series), hits give low values 0.994 | S. cerevisiae deletion strains, locus YKL085W, strain MDH1, hits give low values 0.994 | S. cerevisiae deletion strains, locus YKL160W, strain elf1, hits give low values 0.941 | S. cerevisiae deletion strains, locus YKL190W, strain CNB1, hits give low values 1.03 | S. cerevisiae deletion strains, locus YKR001C, strain vps1, hits give low values 0.994 | S. cerevisiae deletion strains, locus YKR026C, strain gcn3, hits give low values 0.993 | S. cerevisiae deletion strains, locus YKR091W, strain srl3, hits give low values 0.98 | S. cerevisiae deletion strains, locus YLL001W, strain dnm1, hits give low values 1.02 | S. cerevisiae deletion strains, locus YLL026W, hits give low values 0.984 | S. cerevisiae deletion strains, locus YLL041C, strain sdh2, hits give low values 1 | S. cerevisiae deletion strains, locus YLR027C, strain aat2, hits give low values 0.988 | S. cerevisiae deletion strains, locus YLR039C, strain RIC1, hits give low values 1.02 | S. cerevisiae deletion strains, locus YLR058C, strain SHM2, hits give low values 1.01 | S. cerevisiae deletion strains, locus YLR102C, strain apc9, hits give low values 0.999 | S. cerevisiae deletion strains, locus YLR113W, strain HOG1, hits give low values 1.01 | S. cerevisiae deletion strains, locus YLR221C, strain rsa3, hits give low values 1.03 | S. cerevisiae deletion strains, locus YLR258W, strain gsy2, hits give low values 0.977 | S. cerevisiae deletion strains, locus YLR262C, strain YPT6 (second series), hits give low values 0.99 | S. cerevisiae deletion strains, locus YLR262C, strain YPT6, hits give low values 1.05 | S. cerevisiae deletion strains, locus YLR268W, strain sec22, hits give low values 0.985 | S. cerevisiae deletion strains, locus YLR320W, strain mms22, hits give low values 1.02 | S. cerevisiae deletion strains, locus YLR330W, strain CHS5, hits give low values 1.01 | S. cerevisiae deletion strains, locus YLR342W, strain FKS1 (second series), hits give low values 1.05 | S. cerevisiae deletion strains, locus YLR342W, strain FKS1, hits give low values 0.999 | S. cerevisiae deletion strains, locus YLR357W, strain rsc2, hits give low values 0.949 | S. cerevisiae deletion strains, locus YLR370C, strain arc18, hits give low values 0.966 | S. cerevisiae deletion strains, locus YLR371W, strain rom2, hits give low values 0.997 | S. cerevisiae deletion strains, locus YLR384C, strain iki3, hits give low values 0.982 | S. cerevisiae deletion strains, locus YLR418C, strain cdc73, hits give low values 0.998 | S. cerevisiae deletion strains, locus YML016C, strain PPZ1, hits give low values 1.01 | S. cerevisiae deletion strains, locus YML032C, strain rad52, hits give low values 1 | S. cerevisiae deletion strains, locus YML120C, strain ndi1, hits give low values 1.01 | S. cerevisiae deletion strains, locus YML124C, strain tub3, hits give low values 0.996 | S. cerevisiae deletion strains, locus YMR058W, strain fet3, hits give low values 0.978 | S. cerevisiae deletion strains, locus YMR078C, strain ctf18, hits give low values 0.997 | S. cerevisiae deletion strains, locus YMR125W, strain sto1, hits give low values 0.957 | S. cerevisiae deletion strains, locus YMR129W, hits give low values 0.966 | S. cerevisiae deletion strains, locus YMR205C, strain PFK2, hits give low values 1.01 | S. cerevisiae deletion strains, locus YMR223W, strain ubp8, hits give low values 1.01 | S. cerevisiae deletion strains, locus YMR231W, strain pep5, hits give low values 1 | S. cerevisiae deletion strains, locus YMR263W, strain SAP30, hits give low values 1.01 | S. cerevisiae deletion strains, locus YMR307W, strain GAS1, hits give low values 1.08 | S. cerevisiae deletion strains, locus YNL067W, strain RPL9B, hits give low values 1.02 | S. cerevisiae deletion strains, locus YNL071W, strain lat1, hits give low values 0.995 | S. cerevisiae deletion strains, locus YNL128W, strain TEP1, hits give low values 1 | S. cerevisiae deletion strains, locus YNL153C, strain GIM3, hits give low values 1.03 | S. cerevisiae deletion strains, locus YNL183C, strain NPR1, hits give low values 0.94 | S. cerevisiae deletion strains, locus YNL209W, strain ssb2, hits give low values 0.975 | S. cerevisiae deletion strains, locus YNL233W, strain BNI4, hits give low values 1.01 | S. cerevisiae deletion strains, locus YNL248C, strain rpa49, hits give low values 0.917 | S. cerevisiae deletion strains, locus YNL250W, strain rad50, hits give low values 0.992 | S. cerevisiae deletion strains, locus YNL271C, strain bni1, hits give low values 0.992 | S. cerevisiae deletion strains, locus YNL298W, strain CLA4, hits give low values 1 | S. cerevisiae deletion strains, locus YNL307C, strain MCK1, hits give low values 0.994 | S. cerevisiae deletion strains, locus YNL322C, strain KRE1 (second series), hits give low values 0.965 | S. cerevisiae deletion strains, locus YNL322C, strain KRE1, hits give low values 1.01 | S. cerevisiae deletion strains, locus YNR049C, strain mso1, hits give low values 0.962 | S. cerevisiae deletion strains, locus YNR052C, strain pop2, hits give low values 0.989 | S. cerevisiae deletion strains, locus YOL006C, strain TOP1, hits give low values 1.14 | S. cerevisiae deletion strains, locus YOL012C, strain htz1 1.28 | S. cerevisiae deletion strains, locus YOL147C, strain pex11, hits give low values 0.997 | S. cerevisiae deletion strains, locus YOR001W, strain rrp6, hits give low values 1.02 | S. cerevisiae deletion strains, locus YOR061W, strain CKA2, hits give low values 1 | S. cerevisiae deletion strains, locus YOR069W, strain VPS5, hits give low values 1 | S. cerevisiae deletion strains, locus YOR070C, strain gyp1, hits give low values 0.996 | S. cerevisiae deletion strains, locus YOR080W, strain dia2, hits give low values 0.986 | S. cerevisiae deletion strains, locus YOR083W, strain WHI5, hits give low values 0.913 | S. cerevisiae deletion strains, locus YOR106W, strain vam3, hits give low values 0.96 | S. cerevisiae deletion strains, locus YOR136W, strain idh2, hits give low values 0.995 | S. cerevisiae deletion strains, locus YOR144C, strain elg1, hits give low values 0.994 | S. cerevisiae deletion strains, locus YOR184W, strain ser1, hits give low values 0.988 | S. cerevisiae deletion strains, locus YOR231W, strain MKK1, hits give low values 0.988 | S. cerevisiae deletion strains, locus YOR265W, strain rbl2, hits give low values 0.99 | S. cerevisiae deletion strains, locus YOR270C, strain vph1, hits give low values 0.979 | S. cerevisiae deletion strains, locus YOR290C, strain snf2, hits give low values 0.936 | S. cerevisiae deletion strains, locus YOR316C, strain cot1, hits give low values 0.994 | S. cerevisiae deletion strains, locus YPL051W, strain arl3, hits give low values 0.974 | S. cerevisiae deletion strains, locus YPL055C, strain LGE1, hits give low values 1.08 | S. cerevisiae deletion strains, locus YPL078C, strain atp4, hits give low values 0.955 | S. cerevisiae deletion strains, locus YPL106C, strain sse1, hits give low values 0.992 | S. cerevisiae deletion strains, locus YPL240C, strain hsp82, hits give low values 0.997 | S. cerevisiae deletion strains, locus YPL241C, strain CIN2, hits give low values 1.03 | S. cerevisiae deletion strains, locus YPL256C, strain CLN2, hits give low values 0.96 | S. cerevisiae deletion strains, locus YPR119W, strain clb2, hits give low values 1 | S. cerevisiae deletion strains, locus YPR141C, strain kar3, hits give low values 0.988 | S. cerevisiae deletion strains, locus YPR163C, strain tif3, hits give low values 0.995 | S. cerevisiae deletion strains, locus YPR167C, strain met16, hits give low values 0.996 | S. cerevisiae deletion strains, strain wtn01, hits give low values 0.976 | S. cerevisiae strains, strain wild type, hits give low values 1.06
